From PubChem BioAssay (NCATS)
Values joined by “and” are separate entries in the source; they are usually repeats but may differ in a detail not shown here. Equal values may be shown once. Inconclusive results are not listed. A call without a number means that no potency is given here. Active and inactive are the calls of the source. Unless noted, calls follow the shape of the dose curve; as a rule, active = well fitted curve in the direction sought with a large enough effect; inconclusive = small, poorly fitted or top-dose-only effect, or another doubt; inactive = no such curve, though single readings can be large; an effect the other way counts as inactive or inconclusive.

Tests used:
[1] = S16 Schwann cell viability assay (CellTiter-Glo assay) (AID 624031); also: nearly all actives have a fitted effect of over 70% in size; also: potency is read from the fitted curve at half-maximal effect
Summary of the method: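 Luminescent ATP read-out (CellTiter-Glo) after 24 h compound exposure of native S16 rat Schwann cells at 37 °C. Signals were normalized between cell-free wells and DMSO-treated cells, set as 0% activity.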

[2] = S16 Schwann cell PMP22 intronic element firefly luciferase assay (AID 624032); also: nearly all actives have a fitted effect of over 30% in size; also: potency is read from the fitted curve at half-maximal effect
Summary of the method: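 Luciferase reporter of PMP22 intronic-element expression in stably transfected S16 rat Schwann cells, read by ONE-Glo luminescence after 24 h compound exposure at 37 C. Activity scaled between DMSO (0%) and positive-control PTC124; concentration-effect curves quality-classified.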

[3] = S16 Schwann cell PMP22 intronic element beta-lactamase assay (AID 624044; calls by dose curve; also: nearly all actives have a fitted effect of over 15% in size; also: potency is read from the fitted curve at half-maximal effect)
Summary of the method: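 Beta-lactamase reporter under a PMP22 intronic regulatory element in stable S16 rat Schwann cells; 24 h compound exposure. 460 nm blue signal normalized between DMSO (0%) and potassium clavulanate, with 535 nm FRET tracking viability; curves classed by r2 and response.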

[4] = qHTS assay for small molecule agonists of the antioxidant response element (ARE) signaling pathway (AID 651741; active = well fitted activation curve with a large enough effect in the signal ratio; the % refers to the signal ratio)
Summary of the method: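 Beta-lactamase reporter under ARE control in HepG2 cells, 2,000 per well, was induced by 16 h compound treatment at 37 C. Read-out was fluorescence from LiveBLAzer B/G FRET substrate after 2 h at room temperature.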

[5] = qHTS assay for small molecule activators of the p53 signaling pathway (AID 651743; active = well fitted activation curve with a large enough effect in the signal ratio, not every such curve was filed as active; the % refers to the signal ratio; also: series mostly up to about 92 µM); settings: HCT-116 p53RE-bla, beta-lactamase FRET ratio, 16 h; activation: active compounds read high
Summary of the method: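 After 16 hours compound treatment at 37 C, HCT-116 cells stably expressing p53RE-driven beta-lactamase were loaded with LiveBLAzer B/G FRET substrate for 2 hours at room temperature. Fluorescence intensity served as the p53 activation read-out.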

With `N/C(=N\N=C\c1ccc(Cl)cc1)N/N=C/c1ccc(Cl)cc1` the Potency [1] was “inactive”, the Potency [2] was “inactive” and the Potency [3] was “inactive”.
In the case of `Cc1ccc(S(=O)(=O)NC(=O)NC2CCCC2)cc1`, the Potency [1] is reported as “inactive” and the Potency [2] is reported as “inactive”.
For `NS(=O)(=O)Cc1noc2ccccc12`, the Potency [1] was “inactive”, the Potency [2] was “inactive” and the Potency [3] was “inactive”.
For `COc1cc(N)c(Cl)cc1C(=O)NC1CCN(Cc2ccccc2)CC1`, the Potency [1] was “inactive”, the Potency [2] was “inactive” and the Potency [3] was “inactive”.
With `O=C(NC1CCN(CCc2c[nH]c3ccccc23)CC1)c1ccccc1` the Potency [1] was “inactive” and the Potency [2] was “inactive”.
In the case of `O[C@@H](c1cc(C(F)(F)F)nc2c(C(F)(F)F)cccc12)[C@H]1CCCCN1`, the Potency [1] is reported as 28.7 µM (active) and the Potency [2] is reported as 36.1 µM (active).
In the case of `O=C(NCCc1c[nH]c2ccccc12)c1cccnc1`, the Potency [1] is reported as “inactive”, the Potency [2] is reported as “inactive” and the Potency [3] is reported as “inactive”.
In the case of `NC(=O)C1(N2CCCCC2)CCN(CCCC(=O)c2ccc(F)cc2)CC1`, the Potency [1] is reported as “inactive”, the Potency [2] is reported as “inactive” and the Potency [3] is reported as “inactive”.
For `OC(C#CCN1CCCC1)(c1ccccc1)c1ccccc1`, the Potency [1] was “inactive”, the Potency [2] was “inactive” and the Potency [3] was “inactive”.
In the case of `CC(C)Nc1cccnc1N1CCN(C(=O)c2cc3cc(NS(C)(=O)=O)ccc3[nH]2)CC1`, the Potency [1] is reported as “inactive”, the Potency [2] is reported as 14.4 µM (active) and the Potency [3] is reported as “inactive”.
In the case of `Cc1ccc(O)c([C@H](CCN(C(C)C)C(C)C)c2ccccc2)c1`, the Potency [1] is reported as “inactive”, the Potency [2] is reported as “inactive” and the Potency [3] is reported as “inactive”.
In the case of `O=C(O)CCc1nc2ccccc2[nH]1`, the Potency [1] is reported as “inactive” and the Potency [2] is reported as “inactive”.
For `CCNC(=O)NCc1cccc(Cl)c1`, the Potency [1] was “inactive”, the Potency [2] was “inactive” and the Potency [3] was “inactive”.
In the case of `CCCCC(CC)COC(=O)/C=C/c1ccc(OC)cc1` (configuration not stated), the Potency [1] is reported as “inactive”, the Potency [2] is reported as “inactive” and the Potency [3] is reported as “inactive”.
For `CC(=O)Nc1ccc(S(=O)(=O)Nc2ccc([N+](=O)[O-])cc2)cc1`, the Potency [1] was “inactive” and the Potency [2] was “inactive”.
For `CN1CCC(OC(c2ccccc2)c2ccccc2)CC1`, the Potency [1] was “inactive”, the Potency [2] was “inactive” and the Potency [3] was “inactive”.
With `CC(=O)Nc1ncc([N+](=O)[O-])s1` the Potency [1] was “inactive”, the Potency [2] was “inactive” and the Potency [3] was “inactive”.
With `COc1ccc(C(=O)c2ccccc2O)c(O)c1` the Potency [1] was “inactive”, the Potency [2] was “inactive” and the Potency [3] was “inactive”.
In the case of `COc1ccc(-c2cc(C(F)F)nn2-c2ccc(S(N)(=O)=O)cc2)cc1F`, the Potency [1] is reported as “inactive”, the Potency [2] is reported as “inactive” and the Potency [3] is reported as “inactive”.
With `Clc1cccc(C(c2ccc3nc[nH]c3c2)n2ccnc2)c1` (configuration not stated) the Potency [1] was “inactive”, the Potency [2] was “inactive” and the Potency [3] was “inactive”.
For `O=C(O)C1(C(=O)O)CCC1.[NH2-].[NH2-].[Pt+2]`, the Potency [1] was “inactive”, the Potency [2] was “inactive” and the Potency [3] was “inactive”.
In the case of `Cc1cc2c(OCC(CNC(C)(C)C)OC(=O)c3ccccc3)cccc2[nH]1` (configuration not stated), the Potency [1] is reported as “inactive”, the Potency [2] is reported as 18.1 µM (active) and the Potency [3] is reported as “inactive”.
With `CCN(CC)CCNc1ccc(CO)c2sc3ccccc3c(=O)c12` the Potency [1] was “inactive”, the Potency [2] was 1.61 µM (active) and the Potency [3] was 11.2 µM (active).
In the case of `CC(=O)NO`, the Potency [1] is reported as “inactive”, the Potency [2] is reported as “inactive” and the Potency [3] is reported as “inactive”.
In the case of `Nc1nc(-c2ccccc2)c(Br)c(=O)[nH]1`, the Potency [1] is reported as “inactive”, the Potency [2] is reported as “inactive” and the Potency [3] is reported as “inactive”.
For `Cc1cc(-c2ccccc2)nnc1NCCN1CCOCC1`, the Potency [1] was “inactive”, the Potency [2] was “inactive” and the Potency [3] was “inactive”.
With `COc1ccc(/C=N/NC(=O)c2ccncc2)cc1OC` the Potency [1] was “inactive” and the Potency [3] was “inactive”.
For `c1ccc(CC2=NCCN2)cc1`, the Potency [1] was “inactive” and the Potency [3] was “inactive”.
With `CCCCCCCCCCCCCCCCO` the Potency [1] was “inactive”, the Potency [2] was “inactive” and the Potency [4] was “inactive”.
With `NC(=O)c1ccccc1O` the Potency [1] was “inactive”, the Potency [2] was “inactive” and the Potency [4] was “inactive”. The activation [5] was -1.87% (inactive).
In the case of `CCCCN=C(N)N=C(N)N`, the Potency [1] is reported as “inactive” and the Potency [3] is reported as “inactive”.
With `OCCOCCN1CCN(C2=Nc3ccccc3Sc3ccccc32)CC1` the Potency [1] was “inactive” and the Potency [3] was “inactive”.
In the case of `COc1ccc(C(=O)c2ccccc2)c(O)c1`, the Potency [1] is reported as “inactive”, the Potency [2] is reported as “inactive” and the activation [5] is reported as -2.61% (inactive) and -3.01% (inactive).
For `CCCCNc1ccc(C(=O)OCCOCCOCCOCCOCCOCCOCCOCCOCCOC)cc1`, the Potency [1] was “inactive” and the Potency [3] was “inactive”.
In the case of `CC(C)=CCOc1ccc(/C=C/C(=O)c2ccc(OCC=C(C)C)cc2OCC(=O)O)cc1`, the Potency [1] is reported as “inactive” and the Potency [3] is reported as “inactive”.
With `Cc1ccccc1OCC(O)CO` (configuration not stated) the Potency [1] was “inactive” and the Potency [3] was “inactive”.
For `FC(F)(F)C(F)(F)C(F)(F)C(F)(F)C(F)(F)C(F)(F)C(F)(F)C(F)(F)Br`, the Potency [1] was “inactive” and the Potency [3] was “inactive”.
With `COc1cc(C(=O)NCc2ccc(OCCN(C)C)cc2)cc(OC)c1OC` the Potency [1] was “inactive” and the Potency [3] was “inactive”.
In the case of `C/C=C/C=N/NC(=O)c1ccncc1`, the Potency [1] is reported as “inactive” and the Potency [3] is reported as “inactive”.
With `Nc1ccc(S(=O)(=O)Nc2cnc3ccccc3n2)cc1` the Potency [1] was “inactive” and the Potency [3] was “inactive”.
For `CCOc1ccc(NC(C)=O)cc1`, the Potency [1] was “inactive”, the Potency [2] was “inactive” and the Potency [4] was “inactive”. For the same molecule, the activation [5] was -2.67% (inactive) and -5.43% (inactive).
For `CCCCCN=C(N)N/N=C/c1c[nH]c2ccc(OC)cc12`, the Potency [1] was “inactive” and the Potency [3] was “inactive”.
For `C[N+]1(CC2COC(c3ccccc3)(C3CCCCC3)O2)CCCCC1` (configuration not stated), the Potency [1] was “inactive” and the Potency [3] was “inactive”.
In the case of `CCCCCCCCCCCCCC(=O)OC(C)C`, the Potency [1] is reported as “inactive”, the Potency [2] is reported as “inactive” and the Potency [4] is reported as “inactive”. The activation [5] was -0.604% (inactive).
